High-throughput results (PubChem)
TDP1 cell noCPT = qHTS for Inhibitors of human tyrosyl-DNA phosphodiesterase 1 (TDP1): qHTS in cells in absence of CPT | DT40 Tdp1-/- hTDP1 cells, no CPT, ATP luminescence, 48 h | AID 686978, 2013 | actives 15% (n = 420,000) | Potency, µM (highest dose often 46.2 µM), without a hit: top-dose activity change, negative = growth inhibition, hits mostly inhibitors; further: potency means the concentration at half of the fitted maximal effect; on the % scale 0 is the no-effect control and ±100 the full control effect; nearly all actives have a fitted effect of over 55% in size
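Camptothecin absent (DMSO only). Human TDP1-complemented DT40 knockout cells, 400 cells/well, 37 °C for minimum 48 hr; ATP measured via CellTiter-Glo, 30 min dark incubation, luminescence.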
D3 antag = qHTS of D3 Dopamine Receptor Antagonist: qHTS; D(3) dopamine receptor (Homo sapiens), P35462; D3R cells, DiscoveRx beta-arrestin luminescence, antagonist mode; stronger effect = lower value; max response, negative = inhibition, %; actives 2.5% (n = 360,000); AID 652054, 2013; in the data active means max response below about -50%; inconclusive means no clear call, values can overlap the other calls; further: on the % scale 0 is the no-effect control and ±100 the full control effect
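Cells plated overnight at 1500 cells/well, then exposed to library compounds with dopamine controls for 90 minutes at 37 degrees C. DiscoveRx reagent added for 30–60 minutes at room temperature; luminescence read, quantitative HTS format.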
DT40 TDP1 CPT = qHTS for Inhibitors of human tyrosyl-DNA phosphodiesterase 1 (TDP1): qHTS in cells in presence of CPT | chicken DT40 Tdp1-/-;hTDP1 cells + 20 nM CPT, ATP luminescence, 48 h | Potency, µM (top dose mostly 46.2 µM), for inactives: at the highest dose activity change, negative = growth inhibition, usual class: inhibitors | actives 12% (n = 420,000) | AID 686979, 2013; further: potency means the concentration at half of the fitted maximal effect; on the % scale 0 is the no-effect control and ±100 the full control effect; nearly all actives have a fitted effect of over 55% in size
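Chicken DT40 Tdp1-/- cells stably complemented with human TDP1 were seeded at 400 cells/well in medium containing 20 nM camptothecin, exposed to pin-transferred compounds, and grown at 37 °C for at least 48 hr. Viability was read as ATP luminescence.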
ClpP mod = qHTS Assay for Activators of ClpP; ATP-dependent Clp protease proteolytic subunit (Bacillus subtilis (strain 168)), P80244; purified B. subtilis ClpP, FRET peptide cleavage, 20 min; Potency, µM (top dose mostly 57.5 µM), inactives show at the highest dose activity change, negative = active; actives 1.9% (n = 340,000); AID 651965, 2013; active means well fitted falling curve with a large enough effect; inconclusive means small, poorly fitted or top-dose-only effect; inactive means no such curve, though single readings can be large or run the other way; further: potency means the concentration at half of the fitted maximal effect; the source files actives as falling curves though it sought activators and does not explain the sign; nearly all actives have a fitted effect of over 65% in size
Target sequence (P80244 whole entry, looked up): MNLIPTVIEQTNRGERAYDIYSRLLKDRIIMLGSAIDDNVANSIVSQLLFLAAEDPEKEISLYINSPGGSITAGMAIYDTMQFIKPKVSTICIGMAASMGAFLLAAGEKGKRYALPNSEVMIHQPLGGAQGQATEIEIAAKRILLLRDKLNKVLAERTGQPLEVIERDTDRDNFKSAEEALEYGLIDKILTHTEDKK
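FRET quenching reversal measured ClpP activation: 10 microg/mL B. subtilis ClpP at pH 8 with the FRET-FV decapeptide, read at 430 nm after 320 nm excitation. The 20-min minus 0-min signal was scaled between DMSO/no-enzyme wells and ADEP (5.8 microM final).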
IL1B secr inh = qHTS for Inhibitors of Inflammasome Signaling: IL-1-beta AlphaLISA Primary Screen. AID 743279, 2014. actives 4.7% (n = 360,000). THP-1 LPS/ATP IL-1B secretion, AlphaLISA, 16 h; stronger effect = lower value. activity change, % at 57.5 µM; in the data active means activity change below about -50%; inconclusive means mostly about -30% to -49%; further: on the % scale 0 is the no-effect control and ±100 the full control effect
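Secreted IL-1B measured by AlphaLISA bead assay after 16 h compound exposure of THP-1 cells; compounds (final up to 57.5 uM) added 1 h before LPS (250 ng/mL) and ATP (1.25 mM) stimulation; lower signal means less secretion.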
DRD3 agonist = qHTS of D3 Dopamine Receptor Agonist: qHTS. D(3) dopamine receptor (Homo sapiens), P35462. D3R DiscoveRx beta-arrestin cells, luminescence, 90 min. max activation, %. actives 0.58% (n = 410,000); in the data active means max activation above about 30%; further: 0% is about no effect
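Cells at 1500/well, incubated overnight, then treated with pinned compounds (dopamine as control) for 90 min at 37 degrees C. DiscoveRx reagent added for 30 - 60 minutes at room temperature; luminescence read.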
* marks the source's active call; other numbers are inactive results; u = inconclusive; x = no result given. An excerpt weighted towards active compounds, which were near 21% of everything screened. Unless noted, the call rests on the fitted dose curve; in most records, active means well fitted inhibition curve with a large enough effect; inconclusive means small, poorly fitted or top-dose-only effect; inactive means flat fitted curve, though single readings scatter.

SMILES | TDP1 cell noCPT | D3 antag | DT40 TDP1 CPT | ClpP mod | IL1B secr inh | DRD3 agonist
CCOCCCNC(=O)CNC(=S)N(Cc1ccc(C)cc1)Cc1ccco1 | 0% | -5 | u | x | 29 | 2
Clc1ccc(N2CCN(/N=C/c3cccnc3)CC2)cc1 | -10% | -6 | -16% | -2% | u | 5
COc1ccc(CCN(/C=C2\Sc3ccccc3C2=O)C(C)=O)cc1OC | -26% | 7 | 3% | x | 45 | -1
O=C(O)CCCCCN1C(=O)/C(=C/c2ccncc2)SC1=S | 23µM* | 4 | 23µM* | 1% | -98* | 4
O=S(=O)(c1ccccc1F)N1CCN(c2nc(-c3cccnc3)nc3ccccc23)CC1 | 21µM* | 25 | u | -1% | 4 | -1
COc1ccc(NC(=O)CN2C(=O)COc3ccc(S(=O)(=O)N4CCCCC4)cc32)cc1Cl | 15µM* | x | u | -1% | x | -2
FC(F)(F)c1nc2nncn2c2c1CCCCC2 | 0% | 0 | -4% | 32µM* | 1 | 2
Cc1ccc(Nc2nc(N)c(C#N)c(CC#N)c2C#N)cc1 | 2% | -7 | -15% | -21% | -97* | -3
COc1ccc2c(c1)c(=O)c(C(=O)c1ccccc1)cn2Cc1ccccc1 | -14% | 17 | -7% | 0% | -5 | -4
O=S1(=O)CCOC[C@H](CC2CCCCC2)N1Cc1ccccc1Br | 21µM* | 60 | u | 3% | -11 | 6
CCC1Oc2ccc(C)cc2N(CC(=O)NCc2ccc(OC)cc2)C1=O (stereo not drawn) | -15% | x | -27% | -1% | x | 6
COc1ccc(CNc2cc(-c3ccc(OC)cc3)nc3nncn23)cc1 | 16µM* | x | u | u | x | 7
O=[N+]([O-])c1cccc(S(=O)(=O)Nc2ccc(S(=O)(=O)N3CCCC3)cc2)c1 | -20% | -3 | -27% | 0% | 21 | 3
O=C(/C=C/c1cccc(C(F)(F)F)c1)Nc1cccc(C(F)(F)F)c1 | 23µM* | -23 | 23µM* | 0% | -92* | -25
CC1=C(C(N)=O)C(c2ccccc2)n2nc(-c3ccncc3)nc2N1 (stereo not drawn) | -6% | -9 | -6% | -3% | 6 | -1
CCOc1ccc(S(=O)(=O)N2CCN(C(=O)c3cc4ccccc4o3)CC2)cc1 | 21µM* | 0 | 21µM* | -2% | u | 1
CCCCN(C)c1c(C)nc2ccc(C(=O)NCc3ccc4c(c3)OCO4)cn12 | 23µM* | 13 | u | 0% | -12 | 6
CCCCNC(=S)Nc1ccc2nc(N3CCN(CC)CC3)cc(C)c2c1 | 23µM* | 19 | 23µM* | x | u | -5
COc1cccc(CNC(=O)CCc2c(C)nc3c(c(C)nn3-c3ccc(C)c(C)c3)c2C)c1 | 21µM* | x | 21µM* | u | x | 14
CCCCCC(=O)N1C[C@@H](O)[C@H](n2cc(COC(=O)c3ccccc3)nn2)C[C@@H]1c1ccc(Cl)cc1 | -22% | 1 | -17% | -3% | -7 | 4
CCCCCSc1nnc2c(n1)OC(c1ccc(C)s1)N(C(C)=O)c1ccccc1-2 (stereo not drawn) | 8.2µM* | x | 18µM* | -3% | x | -1
COc1ccc(OC)c(CNC(=O)c2cnc(N(C)C)nc2)c1 | 5% | x | -4% | -26% | x | 3
